In the OligoGym collection:

Each sequence was assayed against DPEP3 (assay: pooled miR-30 sensor sort-seq; sequence = guide strand). Settings: shRNA.
Further: reference of the scale not given here.

Sequence | sensor-assay potency score (higher = more potent)
AAATTGTCACACACAGCTCTGG | -0.275
TTGGTGGAACTCTCTGCCCATG | -1.6
ATTCTTGTAACGCTGTCTCAGG | -0.648
TGAAGCTCTTCCTCGCTCCAGC | -0.659
ATTTCGCAGGTTAACATCCTGA | -0.609
ATGTGGTGTCTGAACTTGGTGG | -0.807
TTCCACTTGTCTGAAGACCCGC | -0.394
TGAACTTGGTGGAACTCTCTGC | 0.129
TTGTCTGAAGACCCGCAGCAGG | -1.57
TACATGTGGTGTCTGAACTTGG | -0.261
AAGCACATTCTTGTAACGCTGT | 0.352
TTTGAGAGCTGTTCAGACCTTC | 0.484
TCAACAAATTGTCACACACAGC | -1.21

The sequences below were run against DPM2 in the same assay as above. Settings: shRNA.

Sequence | sensor-assay potency score (higher = more potent)
ATGAACAGTCCCACAAACAGGA | -0.342
TGAACAGTCCCACAAACAGGAG | -1.56
TAGTAGGTGAAGATGATCAGGC | 0.327
TTGTGGATGACATGCTGACTGT | -1.33
TTCAGCATCACATAGGAGATGA | -0.473
TAGGTGAAGATGATCAGGCTAA | 0.29
TCTCTTGGTCTTCAGCATCACA | -1.19
TCCCACAAACAGGAGCAGCAGG | -1.71
